This is one part of a sample in which hits are shown more often than they occur.
Pf Dd2 growth = qHTS Primary assay for Inhibitors of Plasmodium falciparum Dd2 growth in vitro | 120,000 tested, 4.3% active | P. falciparum Dd2 growth, SYBR Green, 72 h | Potency, µM (series often up to 28.9 µM), for the others: at the top dose activity, negative = inhibition, most hits filed as inhibitors; active means well fitted inhibition curve with a large enough effect;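 further: plate controls were DMSO vehicle for no effect and reference drug for full effect; nearly all actives have a fitted effect of over 65% in size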
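Readout: SYBR Green fluorescence, 485 nm excitation, 535 nm emission, after ~16 h lysis at 37C. Before that, Dd2-infected red cells (2.5% hematocrit) grew 72 h with compound, 29 uM top final concentration.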
Starred values were filed as active, the others as inactive; [ ] = dose if it differs, or a comment. Potency means the concentration at half of the fitted maximal effect.

Screening O=C1NC[C@@H](CCC(=O)N2CCN(c3ccccn3)CC2)N2C[C@@H](NCc3ccc(CO)o3)C[C@@H]12 returned Pf Dd2 growth 3%.
For Cn1cnc(S(=O)(=O)N2CCCC(Cc3noc(-c4ccccc4)n3)C2)c1 (configuration not stated) the results were Pf Dd2 growth inactive.
CCc1ccc(CNC(=O)CN2C(=O)NC3(CCCCC3)C2=O)cc1 was read as Pf Dd2 growth -17%.
For Cc1cccc(N2CCN(C(=O)c3ccc4c(c3)N(Cc3cccc(Cl)c3)C(=O)c3ccccc3S4=O)CC2)c1C (configuration not stated) the results were Pf Dd2 growth -7%.
Screening COc1ccc(NC(=O)NCC2CCOCC2)cc1F returned Pf Dd2 growth 15%.
For CN1CCC(NC(=O)c2ccc3c(c2)n(Cc2ccc(F)cc2)c(=O)c2ccnn23)CC1 the results were Pf Dd2 growth 2.5µM*.
`Cc1ccc(-n2ncc3c(N4CCN(c5ccccc5)CC4)ncnc32)cc1C` gave Pf Dd2 growth 61%.
`COc1cccc([C@@H]2CN(CC3CCOCC3)C[C@H]2C(=O)O)c1OC` gave Pf Dd2 growth -19%.
Screening CCCc1cc(CN(C)C(=O)c2cn(CC(=O)N(CC)CC)nn2)[nH]n1 returned Pf Dd2 growth 3%.
Screening N#Cc1ccc(C(=O)Nc2cccc(-c3nnc4n3CCCC4)c2)cc1 returned Pf Dd2 growth 1.3µM*.
Screening O=C(C1CCCCCC1)N1CCC(n2cc(C3CCCCC3)nn2)CC1 returned Pf Dd2 growth -23%.
For COc1ccc(-c2noc(CC3CCN(C(=O)c4ccc(OC)nc4OC)CC3)n2)cc1 the results were Pf Dd2 growth -16%.
O=C(COc1ccc(Cl)cc1)N1CCc2nn(CC3CC3)c(=O)n2CC1 was read as Pf Dd2 growth -6%.
COc1ccc(NC(=O)O[C@@H]2CO[C@H]3[C@@H]2OC[C@@H]3NS(=O)(=O)c2ccccc2C#N)cc1 was read as Pf Dd2 growth inactive.
CCc1nc2c(c(-c3ccc(O)cc3)n1)CN(Cc1ccnn1C)CC2 was read as Pf Dd2 growth 5%.
`COc1cccc([S+](=O)([O-])N2CCn3c(nnc3-c3ccc(Cl)cc3)C2)c1` gave Pf Dd2 growth 1%.
CCN(CC)c1cc(C)c2cc(NC(=O)/C=C/c3ccccc3Cl)ccc2n1 was read as Pf Dd2 growth 10µM*.
Screening COc1ccc(C(=O)N2CC(C(=O)N(C)C)C3(CCOCC3)C2)cc1 (configuration not stated) returned Pf Dd2 growth 0%.
`O=C(NCc1cccc(Br)c1)C1CCN(c2cnc3nccnc3c2)CC1` gave Pf Dd2 growth inactive.
For COc1ccc(CCC(=O)N2CCCCCCNC(=O)CC2)cc1 the results were Pf Dd2 growth -28%.
`CC(C)C1=NOC2(CCN(S(C)(=O)=O)CC2)C1` gave Pf Dd2 growth 1%[44.1 µM].
Screening CCOC(=O)CCNC(=O)N1CCC(N2C(=O)C3(CCCC3)C2c2scnc2C)CC1 (configuration not stated) returned Pf Dd2 growth -12%.
For CCCCNC(=O)Cc1csc2nc(C)c(-c3cc(C)n(-c4ccc(C)cc4)n3)c(=O)n12 the results were Pf Dd2 growth -8%.
For CCOC(=O)C1CCCCN1C(=O)c1c(C)oc2c1CN(Cc1cccc(F)c1)CC2 (configuration not stated) the results were Pf Dd2 growth 6.3µM*.
For Cn1ncnc1CCNC(=O)C1CCN(C(=O)C2CCC2)CC1 the results were Pf Dd2 growth -3%.
For Cc1nn(-c2ccc(C(C)(C)C)cc2)c(C)c1[C@@H]1C=C[C@@H](NC(=O)NC(C)C)C1 the results were Pf Dd2 growth 10µM*.
`Cc1nc(N2CCC(NC(=O)Cc3ccc(Cl)cc3)CC2)cc(C(F)(F)F)n1` gave Pf Dd2 growth inactive.
Screening O=C(NCc1ccccc1)c1ccc2c(c1)OCCN(c1ccccc1)C2 returned Pf Dd2 growth inactive.
COC[C@@H]1CN(C(=O)c2cccn2C)C[C@H]1c1nc(C2CC2)no1 was read as Pf Dd2 growth -24%.
O=Cc1ccc(-c2cccc(Cl)c2)cc1 was read as Pf Dd2 growth 10%[44.1 µM].
O=C(c1cn[nH]c1)N1CC2(C1)CN([S+](=O)([O-])c1ccc(OC(F)(F)F)cc1)CC2COc1ccccc1 (configuration not stated) was read as Pf Dd2 growth -5%.
CCCCCOc1ccccc1Cn1c(=O)oc2ccc(C)cc21 was read as Pf Dd2 growth 3%.
Screening C#CCN(C)C[C@@H]1C=C(C)[C@H](Cc2nnc(-c3ccc(C)cc3)o2)C[C@H]1C(C)C returned Pf Dd2 growth -11%[44.1 µM].
Screening O=C(CC1CCCC1)NC1CCCN(c2cc(N3CCCC3)ncn2)C1 (configuration not stated) returned Pf Dd2 growth -3%[5.79 µM].
For Cc1ccc(C(=O)NC(C(=O)NC2CC2)C2CCN(C(=O)c3ccccc3F)CC2)cc1 (configuration not stated) the results were Pf Dd2 growth inactive.
`c1ccc(CN2CCC(Oc3cnc4c(ccn4-c4cncnc4)c3)CC2)cc1` gave Pf Dd2 growth -7%[44.1 µM].

Assay outcomes as filed in PubChem BioAssay.
